Source: PubChem BioAssay
ALOX15 inhib: blocks human 15-lipoxygenase activity. P16050. purified 15hLO-1, xylenol orange hydroperoxide absorbance. Potency, µM (highest dose often 57.1 µM), for the others: top-dose activity change, negative = inhibition, actives largely listed as inhibitors. 74,000 compounds, 1.4% hits. AID 887; note: % is set by controls: 0 for no effect and ±100 for the full control effect; nearly all actives have a fitted effect of over 55% in size
Target sequence (P16050 whole entry, looked up): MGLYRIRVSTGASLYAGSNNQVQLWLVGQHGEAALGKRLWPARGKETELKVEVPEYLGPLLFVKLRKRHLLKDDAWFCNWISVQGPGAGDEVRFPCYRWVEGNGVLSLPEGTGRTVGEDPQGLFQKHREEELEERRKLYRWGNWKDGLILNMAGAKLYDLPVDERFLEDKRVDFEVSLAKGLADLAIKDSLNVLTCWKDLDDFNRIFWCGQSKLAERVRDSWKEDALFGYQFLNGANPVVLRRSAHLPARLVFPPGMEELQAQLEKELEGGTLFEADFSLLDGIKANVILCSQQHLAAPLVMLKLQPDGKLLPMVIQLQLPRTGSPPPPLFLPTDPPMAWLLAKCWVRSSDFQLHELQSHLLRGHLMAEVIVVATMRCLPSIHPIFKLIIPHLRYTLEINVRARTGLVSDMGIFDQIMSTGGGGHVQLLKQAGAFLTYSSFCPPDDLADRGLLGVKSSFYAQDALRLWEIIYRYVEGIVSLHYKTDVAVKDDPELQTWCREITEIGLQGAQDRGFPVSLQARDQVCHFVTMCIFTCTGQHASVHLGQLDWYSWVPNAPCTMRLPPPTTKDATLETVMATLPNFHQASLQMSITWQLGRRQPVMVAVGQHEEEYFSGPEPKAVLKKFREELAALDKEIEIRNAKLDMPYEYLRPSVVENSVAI
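Purified human 15hLO-1 (40 nM final) in 25 mM Hepes pH 7.5, 0.01% Triton X-100 was preincubated with compound 15 min at room temperature, then reacted 6 min with 50 uM arachidonic acid; hydroperoxide detected by Fe-XO, 573/405 nm absorbance ratio.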
Casp7 inh: allosteric or competitive inhibitors of human caspase-7 | Potency, µM (doses to about 57.5 µM), inactives show at the highest dose activity change, negative = inhibition, usual class: inhibitors | recombinant caspase-7, Ac-DEVD-AFC fluorescence rate | P55210 | 75,000 compounds, 0.02% hits; active = well fitted inhibition curve with a large enough effect in the main read-out, with a control signal flat, not every such curve was filed as active; inconclusive = small, poorly fitted or top-dose-only effect, or a change in a side signal; note: % of control where 0% means no effect
15-hLO-2 inh: blocks human 15-lipoxygenase 2 activity; AID 881; purified 15hLO-2, xylenol orange hydroperoxide absorbance; O15296; 110,000 compounds, 0.56% hits; Potency, µM (top dose mostly 57.1 µM), for the others: top-dose activity change, negative = inhibition, usual class: inhibitors; note: % is set by controls: 0 for no effect and ±100 for the full control effect; nearly all actives have a fitted effect of over 60% in size
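Purified human 15hLO-2 (50 nM final) preincubated with compounds 15 min at room temperature in 25 mM Hepes pH 7.5, 0.01% Triton X-100, then 45 uM arachidonic acid added for 90 min; hydroperoxide detected via ferrous/xylenol orange, 573/405 nm absorbance ratio.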
TSHR ag: TSH receptor (human) agonism; HEK293-CNG-TSHR cells (CNG channel as cAMP sensor), membrane potential dye, cAMP; Potency, µM (series often up to 57.1 µM), for inactives: at the top dose activation, most hits filed as activators; P16473; 73,000 compounds, 0.48% hits; active = well fitted activation curve with a large enough effect in the main read-out, with a control signal flat, not every such curve was filed as active; inconclusive = small, poorly fitted or top-dose-only effect, or a change in a side signal; inactive = no such curve, though single readings can be large or run the other way; % of control where 0% means no effect;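 note: the control signal comes from parental cells without the receptor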
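HEK 293 cells stably expressing TSHR and a modified CNG channel, with CNG-only parental cells as counterscreen, were preloaded 60 min at room temperature with membrane potential dye containing 100 uM RO 20-1724. Compound exposure was 30 min, and depolarization was read as fluorescence at 590 nm.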
Caspase-1 inhib: caspase-1 (human) inhibition, allosteric or competitive; Potency, µM (top dose mostly 57.5 µM), for the others: top-dose activity change, negative = inhibition, usual class: inhibitors; Caspase-1 enzyme, Ac-WEHD-AFC fluorogenic rate; 75,000 compounds, 0.03% hits; P29466;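 note: plate controls were vehicle for no effect and no substrate for full effect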
HEK293 cAMP cs: parental HEK293 cAMP activation (counter-screen). parental HEK293 CNG cAMP sensor, membrane potential fluorescence. Potency, µM (top dose mostly 57.1 µM), without a hit: at the top dose activation, actives largely listed as activators. 73,000 compounds, 2.5% hits. AID 938; note: % of control where 0% means no effect; nearly all actives have a fitted effect of over 55% in size
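Counterscreen for endogenous-receptor signalling: CNG-channel HEK 293 cells report cAMP rise by membrane depolarization. After 60 min dye equilibration with 100 uM RO 20-1724, compounds incubated 30 min before bottom-read fluorescence at 590 nm.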
Active calls of the source: *; u = inconclusive; x = no result given; [ ] = remark or other dose. Shown are actives, neighbours in structure and some others; about 3% of the full set was active somewhere. Unless noted, calls come from the whole dose curve; as a rule, active = well fitted curve in the direction sought with a large enough effect; inconclusive = small, poorly fitted or top-dose-only effect, or another doubt; inactive = no such curve, though single readings can be large; an effect the other way counts as inactive or inconclusive. Potency is the fitted concentration of half-maximal effect.

SMILES	ALOX15 inhib	Casp7 inh	15-hLO-2 inh	TSHR ag	Caspase-1 inhib	HEK293 cAMP cs
Cc1cc(C)c(C(=O)CSc2nnc(-c3ccccc3Br)o2)cc1C	4%	-20%	4%[2.29 µM]	u	-17%	16µM*
CC(=O)OCC1OC(C#CCCc2ccccc2)C=CC1OC(C)=O (stereo not drawn)	18%[11.4 µM]	0%[11.5 µM]	x	6%[11.4 µM]	0%[11.5 µM]	0%[11.4 µM]
O=C(NC(=S)Nc1ccc(N2CCOCC2)c(Cl)c1)C(c1ccccc1)c1ccccc1	x	x	13µM*	x	x	x
O=C(CSc1nnc(-c2ccc(Cl)s2)o1)N1CCCc2ccccc21	-12%	-3%	-4%	u	0%	4µM*
CCc1nnc(NC(=O)CSc2nnc(-c3ccoc3C)n2-c2ccccc2)s1	0%	1%	-3%	22%	-2%	17%
O=C(CSc1nc2ccccc2c(=O)[nH]1)N1CCOCC1	3%	0%	9%	6%[11.4 µM]	-2%	20%
Cc1cc(C(=O)COc2ccc(-c3nnco3)cc2)c(C)n1Cc1ccccc1	-9%	-3%	5%	u	-3%	13µM*
CCCN(CCC)C(C(=O)Nc1cccc(OC)c1)c1ccccc1 (stereo not drawn)	-5%	-1%	21%	u	-1%	25µM*
O=C(NC1CCCCC1)C(c1ccccc1)N(Cc1ccco1)C(=O)Cn1cnc2ccccc21 (stereo not drawn)	15%	-2%	x	u	-2%	20µM*
CN1/C(=C\C(=O)C(F)F)C(C)(C)c2ccccc21	-22%	-28%	-4%	u	x	32µM*
COc1ccc(NC(=O)N2CC3(CCN(C(=O)c4c(C)noc4C)CC3)C2)cc1	-4%	0%	-4%	u	0%	13µM*
Cc1cccc(C)c1NC(=O)Nc1cccs1	25µM*	-11%	-24%	0%	-11%	4%
O=S1(=O)N[C@H]2CC[C@@H]3NS(=O)(=O)N[C@H]4CC[C@H](N1)N4S(=O)(=O)N23	2%[11.4 µM]	-18%[11.5 µM]	-4%[11.4 µM]	7%[11.4 µM]	1%[11.5 µM]	4%[11.4 µM]
COc1ccccc1NC(=O)c1ccccc1-c1nc(-c2ccccc2OC)no1	-5%	-2%	-12%[11.4 µM]	u	-1%	25µM*
COc1ccc(NC(=O)Cn2nnc(-c3ccccc3NC(=O)c3cccs3)n2)cc1	-24%	0%	-6%	25µM*	0%	2%
CC(=O)Nc1ccc(N2CCN(C(=O)c3cccs3)CC2)cc1	6%	-13%	-5%	-7%	-1%	0%
CSc1nc(N2CCOCC2)c2c(c1C#N)CCCCC2	-19%	-1%	-2%	u	-4%	25µM*
COc1cccc(NC(=O)c2ccccc2-c2nc(-c3ccccc3)no2)c1	-5%	-1%	-7%	u	-3%	10µM*
FC(F)(F)c1cccc(Cl)c1	-3%	3%	-6%	-3%	-1%	23%
CCCC(c1nnnn1Cc1cccs1)N1CCN(c2ccc(OC)cc2)CC1 (stereo not drawn)	-9%	-2%	3%	u	-4%	u
CCOc1ccccc1NC(=O)N1CCCC1C(=O)Nc1ccc(-n2cnnn2)c(C)c1 (stereo not drawn)	1%	-1%	-3%	20µM*	2%	-2%
CCc1ccc(OCc2ccccc2C(=O)Nc2ccc3nc(C)cc(N)c3c2)cc1	x	x	30%[0.0915 µM]	x	x	x
Clc1ccc(CSC2=NCCN2)cc1Cl	-12%[11.4 µM]	0%[11.5 µM]	9%[11.4 µM]	-4%[11.4 µM]	2%[11.5 µM]	0%[11.4 µM]
Cc1ccc(S(=O)(=O)N2CCC(C(=O)NCCCOC(C)C)CC2)cc1	x	x	-5%	x	x	x
CC1(C)CCC[C@]2(C)C3CC(=O)O[C@@]3(C)CC[C@H]12 (stereo partly drawn)	2%[25.6 µM]	-1%	-10%	x	-1%	x
SMILES	ALOX15 inhib	Casp7 inh	15-hLO-2 inh	TSHR ag	Caspase-1 inhib	HEK293 cAMP cs
O=C(O)CCNCC(=O)O	4%[11.4 µM]	3%[11.5 µM]	-9%[11.4 µM]	-5%[11.4 µM]	0%[11.5 µM]	-3%[11.4 µM]
O=S(=O)(Nc1ccc2c(c1)OCO2)c1ccccc1	x	x	-17%	x	x	x
O=C(NCCCN1CCOCC1)c1ccc(-n2c(=O)c(=O)[nH]c3ccccc32)cc1	0%	0%	x	3%	-3%	-16%
COc1cc(C2CC(=O)N3CN(Cc4ccco4)CSC3=C2C#N)ccc1OCc1ccccc1 (stereo not drawn)	6.3µM*	-19%	u	-10%	-7%	14%
COc1ccc(-c2cc(C(=O)N3CCCc4ccccc43)no2)cc1OC	-12%	-1%	-5%	u	-1%	25µM*
CCc1nnc(NC(=O)CSc2nnc(-c3ccoc3C)n2-c2ccc(C)cc2)s1	-4%	-1%	-6%	16µM*	-3%	22%
COC(=O)[C@@]1(C)C=C[C@@H](Cc2ccccc2)N1C	-8%	-7%	3%	u	-11%	20µM*
CCc1nnc(NC(=O)CSc2nnc(-c3ccoc3C)n2CC(C)C)s1	u	-2%	-21%	-8%	0%	-21%
COc1ccc(OC)c(-c2cc(C(=O)N3CCCc4ccccc43)no2)c1	-18%	-2%	11%	u	-1%	u
O=c1c(O)c(-c2ccc(O)c(O)c2)oc2c(OC[C@H]3O[C@@H](O)[C@@H](O)[C@H](O)[C@@H]3O)c(O)cc(O)c12	x	x	x	10%	x	-1%
CCc1cc2c(c(CC)n1)CCC(=O)N2Cc1ccc(-c2ccccc2-c2nn[nH]n2)cc1	u	0%	8%	x	0%	6%
COCCn1nnnc1C(c1ccc(OC)cc1)N1CCC(C)CC1 (stereo not drawn)	5%	1%	2%	12%	-2%	28%
COc1cccc([C@@H]2Oc3ccc(OC)cc3/C(=N/O[C@@H](C)c3cn([C@H]4COC[C@H]4O)nn3)[C@@H]2O)c1	8%[11.4 µM]	-1%[11.5 µM]	x	13%[11.4 µM]	-3%[11.5 µM]	3%[11.4 µM]
CCOc1ccccc1C1C(C#N)=C(N)SC(N)=C1C#N	u	-8%	-27%	5%	-13%	22%
CC(=O)[C@H]1CC[C@@H]2[C@]1(C)CC=C1[C@]23C=C[C@]2(C[C@H](O)CC[C@@]12C)[C@H](C(=O)O)[C@@H]3C(=O)O	7%[11.4 µM]	0%[11.5 µM]	-8%[11.4 µM]	10%[11.4 µM]	-1%[11.5 µM]	-6%[11.4 µM]
Cc1ccc2[nH]c(=O)c(C(c3nnnn3CC3CCCO3)N3CCOCC3)cc2c1 (stereo not drawn)	15%	1%	0%	1%	-2%	2%
Cc1noc(C)c1-c1cc(NCc2cccs2)ncn1	2%	-3%	-3%	u	-4%	u
Brc1ccc(-c2nn3c(-c4ccco4)nnc3s2)o1	20µM*	-9%	-11%	3%	-6%	6%
COC(=O)C1=C(C)OC(N)=C(C#N)C1c1ccccc1 (stereo not drawn)	-8%	-10%	3%	3%	-2%	23%
Cc1ccc(CSC2=Nc3ccccc3C3=NC(CCC(=O)NCc4ccco4)C(=O)N23)cc1 (stereo not drawn)	u	-7%	-27%	u	-6%	u
CS(=O)(=O)Nc1cccc(-c2ccc3ncnc(Nc4ccccc4)c3c2)c1	3%	-4%	-1%	u	-4%	u
